This is an account of results in PubChem BioAssay.

Calls of active or inactive are those of the source.

For one assay, the target named is Albumin (Bos taurus) (UniProt P02769). Nature of the assay: compounds binding labelled BSA control protein – biochemical, small-molecule microarray, Alexa647 label, 635/667 nm fluorescence, artefact control for SMM control protein annotation, profiling panel (AID 1118).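 Further: score merges 667 nm emission intensity and signal-to-noise per printed compound spot.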 As to conditions: BSA-A647 binding, fluorescence 635 nm, higher = more signal.
A short description of assay [1]: probe aXIP binding to arrayed compounds – biochemical, NeuroSMM set, 635/667 nm fluorescence, primary screen (AID 1119).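 Further: probe is the protein aXip251-270 applied at 1 µg/mL to compound-printed slides; binding of probe to printed compounds measured as 667 nm fluorescence plus signal to noise.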 As to conditions: small-molecule microarray, higher = more signal, called active from +8 up or from −8 down.
The nature of assay [2]: probe aNOTCH3 binding on compound microarray – biochemical, small-molecule microarray, 635/667 nm fluorescence, primary screen (AID 1120).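 Further: probe is a biotin-tagged antibody raised against NOTCH3 rather than NOTCH3 protein; score merges spot fluorescence near 667 nm with spot signal to noise.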 As to conditions: higher = more signal.
Assay [3] can be described thus: probe aNOTCH2 binding on compound microarray – biochemical, small-molecule microarray, 635/667 nm fluorescence, primary screen (AID 1121).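 Further: score merges feature fluorescence read at 667 nm with its signal to noise.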 As to conditions: higher = more signal.
Assay [4] concerns the target Carbonic anhydrase 2 (Homo sapiens) (UniProt P00918). Nature of the assay: compounds binding carbonic anhydrase 2 – biochemical, small-molecule microarray, Alexa647-labelled CAII, profiling panel (AID 1122). As to conditions: CAII-A647 binding fluorescence, higher = more signal.
The nature of assay [5]: COS7 lysate on small-molecule microarray, probe aHis, 635 nm (AID 1123).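 Further: z-score combines 667nm fluorescence intensity with signal-to-noise per printed compound spot.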 As to conditions: COS7 cell lysate, fluorescence, higher = more signal.
Assay [6] can be described thus: probe aLAP1 signal on lysate-treated microarray – cell lysate, small-molecule microarray, COS7 lysate, primary screen (AID 1124).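 Further: lysate comes from COS7 cells expressing LAP1 and is applied at 0.3 µg/mL; score merges spot fluorescence near 667 nm with signal-to-noise over triplicate slides.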 To be noted: probe aLAP1, fluorescence, higher = more signal.
A further assay relates to Sam68 (KHDRBS1). Nature of the assay: compounds binding KHDRBS1 protein – biochemical, small-molecule microarray, 635 nm fluorescence, primary screen (AID 1125).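 Further: score merges 667 nm channel intensity with signal to noise over triplicate slides.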 To be noted: higher = more signal.
For assay [7], the system named is Chordin-like protein 2 (CHRDL2). As to the kind of experiment: compounds binding chordin-like 2 – biochemical, small-molecule microarray, 635 nm fluorescence, primary screen (AID 1126).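 Further: printed compound slides probed with Chrdl2 protein at 4 µg/mL for 1 h at 4 C; score merges 667 nm emission intensity with signal to noise over three replicate slides.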 As to conditions: fluorescence 635 nm, higher = more signal.
Assay [8] deals with Concanavalin-A (Canavalia ensiformis) (UniProt P02866). As to the kind of experiment: compounds binding concanavalin A lectin – biochemical, small-molecule microarray, Alexa647 label, 635 nm, artefact control for SMM control protein annotation, primary screen (AID 1127).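 Further: z combines 667 nm emission intensity with signal-to-noise across three replicate slides.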 As to conditions: ConA-A647 binding fluorescence, higher = more signal.
Chain of Concanavalin-A (Canavalia ensiformis) (P02866 whole entry, looked up): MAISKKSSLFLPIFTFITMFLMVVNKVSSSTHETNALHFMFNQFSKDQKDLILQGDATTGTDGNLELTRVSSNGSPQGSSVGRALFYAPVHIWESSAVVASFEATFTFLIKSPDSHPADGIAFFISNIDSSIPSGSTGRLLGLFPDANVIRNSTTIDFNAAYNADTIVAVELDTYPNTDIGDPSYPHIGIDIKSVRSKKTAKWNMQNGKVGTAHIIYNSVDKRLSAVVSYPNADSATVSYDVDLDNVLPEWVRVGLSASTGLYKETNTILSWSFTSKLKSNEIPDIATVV

Chain of Albumin (Bos taurus) (P02769 whole entry, looked up): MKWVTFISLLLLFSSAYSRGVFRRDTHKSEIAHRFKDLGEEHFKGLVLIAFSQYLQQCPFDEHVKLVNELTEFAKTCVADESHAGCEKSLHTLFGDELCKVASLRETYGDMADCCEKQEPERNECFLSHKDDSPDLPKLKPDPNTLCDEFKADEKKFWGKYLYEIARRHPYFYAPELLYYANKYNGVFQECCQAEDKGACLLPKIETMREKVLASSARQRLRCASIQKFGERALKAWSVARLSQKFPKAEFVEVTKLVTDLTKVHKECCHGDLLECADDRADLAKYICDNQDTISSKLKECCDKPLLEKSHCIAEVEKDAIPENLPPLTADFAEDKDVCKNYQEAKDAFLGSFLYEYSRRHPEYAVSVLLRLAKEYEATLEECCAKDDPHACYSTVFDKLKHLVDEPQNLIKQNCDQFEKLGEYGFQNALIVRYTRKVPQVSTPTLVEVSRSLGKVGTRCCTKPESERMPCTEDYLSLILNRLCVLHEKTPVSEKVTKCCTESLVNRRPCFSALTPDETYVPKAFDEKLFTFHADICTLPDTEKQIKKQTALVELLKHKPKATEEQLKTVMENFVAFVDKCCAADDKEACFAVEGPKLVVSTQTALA

`CO[C@H]1COC(=O)CC=C[C@@H](C)[C@H](NS(=O)(=O)c2ccc(C)cc2)COC(=O)CCC[C@@H]1C`: the composite z-score with Albumin (Bos taurus) is -0.48; in assay [2], -0.0711; in assay [3], -0.11; in assay [4], -0.312; in assay [5] it was -0.42; in assay [6] it was 0.303. Besides, the composite z-score was 0.515 with Sam68 (KHDRBS1), 1.23 in [7] and -0.0177 in assay [8]. In addition, the composite Z-score in assay [1] is -0.483 (inactive).
As for `COC(=O)CC=C[C@H](C)[C@@H](OCc1cccc(Br)c1)[C@@H](C)[C@H](OC)C1CCCCC1`, the composite z-score with Albumin (Bos taurus) is -1.15; in assay [2], -0.0914; in [3] it was -0.124; in assay [4] it was 0.0679; in [5], -0.504; in [6], -0.0998. The figures for the composite z-score (with Sam68 (KHDRBS1); in assay [7]; in [8]) were -0.446, 0.652 and -1.23, respectively. Besides, the composite Z-score in assay [1] was 0.143 (inactive).
Regarding `COCCNC(=O)OCC1CCCC2(CC(OC(=O)NCc3ccc4c(c3)OCO4)CC(CCC(=O)N[C@@H](C)C(=O)OC)O2)O1` (stereo not given in full), the composite z-score with Albumin (Bos taurus) is 0.0746; in assay [2], -0.0164; in assay [3] it was -0.0666; in assay [4], 0.234; in [5], 0.678; in assay [6], -0.0692. Also, the composite z-score in the assay on Sam68 (KHDRBS1) stood at 1.3; in assay [7], 0.454; in assay [8] it was 1.02. Further, the composite Z-score in assay [1] is 0.161 (inactive).
Regarding `C[C@@H]1C=CCC(=O)OC[C@H]2O[C@@H](C=C[C@@H]2O)[C@H](C)C=CCC(=O)OC1`, the composite z-score in the assay with Albumin (Bos taurus) was -0.861; in [2] it was 0.0903; in [3], -0.0903; in assay [4], -0.5; in assay [5], -1.26; in [6] it was -0.307. In addition, the values for the composite z-score (in the assay on Sam68 (KHDRBS1); in assay [7]; in [8]) were -0.419, 1.6 and -1.65, respectively. In assay [1], the composite Z-score is 4.07 (inactive).
Regarding `O=C1[C@H]2[C@H]3[C@H](O)[C@H](O)CC(=NO[C@@H]4O[C@H](CO)[C@@H](O)[C@H](O)[C@H]4O)[C@H]3CC[C@H]2C(=O)N1c1cccc(Oc2ccccc2)c1`, the composite z-score with Albumin (Bos taurus) was -0.0534; in assay [2], -0.118; in assay [3], -0.133; in assay [4], -0.0707; in assay [5], 0.305; in assay [6], 0.105. The composite z-score in the assay with Sam68 (KHDRBS1) turned out to be 0.88; in assay [7], 0.48; in [8], 0.264. In assay [1], the composite Z-score was 0.189 (inactive).
With `CCOC(=O)[C@H](CC(C)C)NC(=O)CCC1CC(OC(=O)NCc2ccc3c(c2)OCO3)CC2(CCCC(COC(=O)NCc3cccc(C(F)(F)F)c3)O2)O1` (stereo not given in full), the composite z-score was -0.232 in the assay with Albumin (Bos taurus); -0.136 in assay [2]; -0.169 in [3]; 0.284 in [4]; 0.292 in assay [5]; -0.37 in assay [6]. In addition, the composite z-score with Sam68 (KHDRBS1) is 0.119; in [7], 0.192; in [8], 0.0441. In assay [1], the composite Z-score is -0.104 (inactive).
Regarding `CCC(=O)[C@@]1(O)C(=O)N2C(=C3C(=O)OCC[C@@H]31)N(Cc1ccccc1)C(C)=C(C(=O)OC)[C@H]2c1ccccc1`, the composite z-score with Albumin (Bos taurus) is -0.111; in assay [2] it was 0.0597; in assay [3], -0.158; in [4] it was -0.109; in assay [5], 0.0028; in assay [6] it was 0.137. The composite z-score was 0.431 in the assay with Sam68 (KHDRBS1), 0.627 in [7] and 0.602 in assay [8]. Further, the composite Z-score in assay [1] was 0.256 (inactive).
Regarding `COc1ccc(O[C@H]2C=C[C@@H](c3ccccc3)O[C@@H]2CON=C2[C@H]3CCn4c(=O)n(-c5ccccc5)c(=O)n4[C@H]3[C@H](O)[C@@H]3O[C@H]23)cc1`, the composite z-score with Albumin (Bos taurus) was 0.67; in assay [2] it was -0.0282; in [3], -0.132; in assay [4] it was 0.405; in assay [5], 0.455; in [6], 0.244. Further, the composite z-score in the assay on Sam68 (KHDRBS1) was found to be 1.18; in assay [7], 0.276; in assay [8], 0.817. In addition, the composite Z-score in assay [1] is 0.125 (inactive).
`CCOC(=O)[C@H](Cc1ccccc1)NC(=O)CCC1CC(OC(=O)NCc2cccc3ccccc23)CC2(CCCC(COC(=O)NCc3cccc(C(F)(F)F)c3)O2)O1` (stereo not given in full): the composite z-score is 0.331 with Albumin (Bos taurus); -0.124 in [2]; -0.14 in assay [3]; 0.138 in assay [4]; 0.345 in assay [5]; 0.131 in [6]. Moreover, the composite z-score is 0.462 in the assay with Sam68 (KHDRBS1), -0.0424 in assay [7] and 0.187 in assay [8]. Moreover, the composite Z-score in assay [1] is 0.0898 (inactive).
Turning to `CC(C)CON=C1[C@H]2CCn3c(=O)n(Cc4cc5c(cc4Cl)OCO5)c(=O)n3[C@H]2[C@H](O)[C@@H]2O[C@H]12`, the composite z-score with Albumin (Bos taurus) was -0.0261; in [2] it was -0.0328; in assay [3] it was -0.0718; in [4], 0.0904; in assay [5], -0.182; in assay [6], -0.177. In addition, the composite z-score with Sam68 (KHDRBS1) worked out at 0.344; in assay [7] it was 0.529; in assay [8] it was 0.702. Further, in [1], the composite Z-score is 0.242 (inactive).
For `CCCNC(=O)OC[C@H]1O[C@H](CCON=C(C)C)C=C[C@@H]1Oc1ccc(OC)cc1`, the composite z-score with Albumin (Bos taurus) is 0.317; in [2], 0.154; in assay [3] it was -0.0877; in assay [4] it was 0.0464; in assay [5], 0.857; in assay [6], -0.384. Also, the composite z-score in the assay on Sam68 (KHDRBS1) is -0.209; in assay [7], -0.186; in assay [8], 0.853. In addition, the composite Z-score in [1] was -0.0154 (inactive).
